Screens (PubChem)
Most compounds without a hit are left out; they make up all but 4.1% or so of the library.
DAX1 inh-1: blocks DAX1 repression of SF-1 activated StAR promoter; HEK293T StAR-luciferase reporter, SF-1/DAX-1 repression relief; inhibition, % at 6.8 µM; 370,000 tested, 1.1% active;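 active = inhibition above the mean over all tested compounds plus 3 SD, cut at about 3.6% in these data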;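 also: 0% = DAX-1 cells with DMSO and 100% = cells lacking DAX-1 with DMSO; higher inhibition means more luminescence from relief of DAX-1 repression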
ssDAF-12 act: S. stercoralis DAF-12 activation, primary screen; HEK293 ssDAF-12/GRIP1 lit1-tk-luc reporter, luminescence; % of 3 µM dafachronic acid response; activation, % at 6.8 µM; 370,000 tested, 1% active; AID 652126;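 active = activation above the mean over all tested compounds plus 3 SD, cut at about 0.9% in these data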;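 also: 0% = DMSO-only wells and 100% = 3 µM delta7-dafachronic acid wells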
hgDAF-12 ag: activates the H. glycines DAF-12 receptor ligand-binding domain; HEK293 GAL4-hgDAF12 UAS-luciferase reporter, agonist luminescence; normalized to butyrate control; activation, % at 6.8 µM; 370,000 tested, 1.8% active; AID 687014;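 active = activation above a cutoff set at the mean of all screened compounds plus 3 SD, cut at about 10% in these data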;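 also: 0% = DMSO wells and 100% = sodium butyrate wells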
DAX1 inh-2: NR0B1 (DAX1) inhibition | HEK293 Gal4-DAX1 luciferase reporter, luminescence | P51843 | 340,000 tested, 0.99% active | AID 504766 | inhibition, % at 6.75 µM;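 active = inhibition above the mean over all tested compounds plus 3 SD, cut at about 4.2% in these data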;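 also: 0% = DAX1-transfected cells with DMSO and 100% = empty-vector control cells with DMSO; inhibition shows as a rise in luminescence from relieved DAX1 repression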
hcDAF-12 act: activators of H. contortus DAF-12 nuclear receptor | HEK293 hcDAF-12 lit1-tk-luc reporter, luminescence; 0% DMSO, 100% Δ7-dafachronic acid | activation, % at 6.8 µM | 370,000 tested, 1.4% active;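 active = activation above the mean of all tested compounds plus 3 SD, cut at about 5.5% in these data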;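 also: 100% = response to 3 µM Δ7-dafachronic acid high control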
LXRb hcDAF ctr: LXR-beta agonism as hcDAF-12 counter-screen; shares compounds with hcDAF-12 act; HEK293 Gal4-LXR tk-luc reporter, luminescence, 24 h; normalized: DMSO 0%, positive control 100%; activation, % at 6.8 µM; 3,400 tested, under 10 active; AID 743027;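 active = mean percent activation of the reporter above a cutoff set as the average over tested compounds plus their standard deviation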
Target sequence (P55055 whole entry, looked up, the tested form may be a part): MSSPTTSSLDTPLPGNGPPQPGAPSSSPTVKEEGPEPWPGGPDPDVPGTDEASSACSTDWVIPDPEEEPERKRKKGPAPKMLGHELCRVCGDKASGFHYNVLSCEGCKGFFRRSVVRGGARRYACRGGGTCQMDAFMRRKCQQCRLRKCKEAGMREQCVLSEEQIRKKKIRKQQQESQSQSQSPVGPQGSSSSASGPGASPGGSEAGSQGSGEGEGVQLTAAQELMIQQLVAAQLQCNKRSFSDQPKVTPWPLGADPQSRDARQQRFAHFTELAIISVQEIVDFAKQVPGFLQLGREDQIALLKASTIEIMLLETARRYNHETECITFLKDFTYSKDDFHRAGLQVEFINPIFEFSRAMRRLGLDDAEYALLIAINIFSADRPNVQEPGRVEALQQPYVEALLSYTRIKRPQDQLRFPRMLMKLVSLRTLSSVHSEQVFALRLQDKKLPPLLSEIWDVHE
hcDAF12 conf: hcDAF-12 agonism, confirmation assay | shares compounds with hcDAF-12 act | HEK293 hcDAF-12 lit1-tk-luc reporter, luminescence; % of Δ7-dafachronic acid response | activation, % at 6.8 µM | 3,400 tested, 61% active | AID 743032;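 active = mean activation across triplicate tests above the threshold derived from the earlier primary screen, cut at about 5.5% in these data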;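 also: 0% = DMSO only wells and 100% = 3 µM Δ7-dafachronic acid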
hgDAF12 ag: hgDAF-12 agonism, confirmation assay; shares compounds with hgDAF-12 ag; HEK293 GAL4-hgDAF12 luciferase reporter, agonist mode; percent of butyrate response; activation, % at 6.8 µM; 3,300 tested, 80% active; AID 743050;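 active = mean activation over triplicate wells above the hit cutoff derived from the earlier primary screen, cut at about 11% in these data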;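 also: 0% = DMSO low control and 100% = 2 mM sodium butyrate high control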
LXR ag 2: counter-screen for DAF-12 agonists: agonists of human LXR-beta. shares compounds with hgDAF-12 ag. HEK293 Gal4-LXR luciferase reporter, 24 h. activation, % at 6.8 µM. 3,300 tested, under 10 active;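 active = mean activation of the triplicate above a set limit carried over from the primary screen, none filed active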
Numbers without * were called inactive; . = not tested or not shown.

SMILES	DAX1 inh-1	ssDAF-12 act	hgDAF-12 ag	DAX1 inh-2	hcDAF-12 act	LXRb hcDAF ctr	hcDAF12 conf	hgDAF12 ag	LXR ag 2
O=C(NN/C(=N/S(=O)(=O)c1ccc(Cl)cc1)c1ccccc1)c1cccc(Cl)c1	2	1.2*	16*	1	8.8*	1	7.6*	18*	1
CN(CCc1ccccc1)C(=O)c1cc2ccccn2n1	1	0	7	.	2	.	.	.	.
Cc1ccc2nc(-c3ccc(O)cc3)oc2c1	3	2.2*	19*	0	9.0*	2	7.2*	21*	1
COc1ccccc1NC(CC(=O)c1ccccc1)C(=O)OCC(=O)c1ccc(C)cc1 (centres undefined)	3	0	14*	3	8.5*	2	15*	16*	1
O=C(O)c1ccc(N/N=C/c2ccc(F)c(F)c2)cc1	4	1	18*	-2	11*	2	8.2*	16*	1
COCCN(C(=O)c1csnn1)C(C(=O)NC1CCCCC1)c1ccccc1 (centres undefined)	0	-1	-1	0	-2	.	.	.	.
Cc1c(-c2ccc(Br)cc2)nc2ccccn12	4.0*	1.4*	15*	1	8.4*	1	7.5*	15*	1
C/C(=N\Nc1ccc(Cl)c(C(=O)O)c1)c1ccc(Br)s1	0	0	3	2	2	.	.	.	.
Nc1cccc2c1C(=O)N(CCOc1ccc(F)cc1)C2=O	3	0	17*	1	11*	2	9.3*	18*	1
OCc1cc(Br)ccc1OCc1nc2ccccc2s1	.	.	.	1	.	.	.	.	.
Cn1c(NC(=O)c2ccc(F)cc2)nc2ccccc21	2	1.9*	19*	2	14*	2	15*	21*	1
Clc1ccccc1Nc1nnc(-c2ccncc2)s1	4.4*	1	17*	-3	11*	1	6.7*	17*	1
Cc1sc2nc(SCC(=O)c3ccc(O)c(O)c3)n(C)c(=O)c2c1C	-1	-1	4	.	-2	.	.	.	.
O=C(N/N=C/c1ccc(Br)s1)c1ccccn1	4.5*	1	14*	2	8.2*	1	4	14*	1
CCCn1c(/N=C/c2ccccc2O)nc2ccccc21	-1	-1	0	1	-2	.	.	.	.
O=C(CSc1n[nH]c(=O)n1-c1cccnc1)Nc1ccccc1Cl	-1	-1	-1	0	-1	.	.	.	.
O=C(Cc1ccccc1[N+](=O)[O-])N1CCOCC1	0	-1	1	1	0	.	.	.	.
COc1ccc2cc(-c3ccccc3F)ncc2c1	3	1.1*	16*	2	11*	2	11*	24*	2
COc1cccc(-c2noc(-c3cccs3)n2)c1	4.0*	1.4*	15*	2	6.9*	2	11*	21*	1
O=C(Nc1nc2ccccc2s1)c1ccc(Cl)s1	4.0*	0	15*	6.5*	8.4*	2	7.2*	21*	1
CC(C)(C)c1ccc(/C=C/C(=O)Nc2nncs2)cc1	3	0	21*	3	7.4*	1	6.8*	12*	1
Cc1nc(-c2ccc3c(c2)OCCCO3)cs1	2	0	13*	3	6.6*	1	5	18*	1
COc1cccc(/C=N/NC(=O)c2ccccc2NC(=O)c2ccco2)c1OC	-1	-1	0	1	0	.	.	.	.
CCSc1cc(C)nc2c(-c3ccccc3)cnn12	4.0*	2.4*	18*	4	13*	1	11*	15*	1
COP(=O)(CC(=O)C(Cc1ccccc1)NC(=O)OC(C)(C)C)OC (centres undefined)	0	-1	3	.	0	.	.	.	.
